Laboratory results from ChEMBL document CHEMBL4513146, “CO-ADD screening of Karazin Kharkiv National University (Ukraine) compounds”.
Potency and affinity values are given separately.

Test system: Klebsiella pneumoniae
Conditions: Concentration 32 ug.mL-1;; ASSAY_TEST Inhibition of Bacterial Growth; detection method Absorption (OD600); MEDIA CAMHB; plate type 384well; NBS; CORNING #3640; time 18 hr

In order of rising Inhibition:
1. CCc1ccccc1Sc1nccn2c(=O)n(CC(=O)N3CCN(c4ccccc4)CC3)nc12  -1.73%
2. Cc1ccc(-c2ccc3nn(Cc4nc(-c5ccc(Cl)cc5)no4)c(=O)n3n2)cc1  0.33%
3. CCC(C)NC(=O)Cn1nc2n(CC(C)C)c(=O)c3ccc(C(=O)NC4CCCCC4)cc3n2c1=O (centres undefined)  0.48%
4. COc1cccc(CN(c2ccc(C)c(F)c2)S(=O)(=O)c2ccc3nncn3c2)c1  1.02%
5. COc1ccc(OC)c(NC(=O)Cn2nc3c4cc(-c5ccc(F)cc5)nn4ccn3c2=O)c1  1.37%
6. CC(C)CCn1c(=O)c2ccc(C(=O)NC3CCCCC3)cc2n2c(=S)[nH]nc12  1.69%
7. Cc1ccc(Sc2ccc3nn(CC(=O)Nc4ccc(Br)c(C)c4)c(=O)n3n2)cc1  2.67%
8. Cc1cc(C)cc(N(Cc2ccc(Cl)cc2)S(=O)(=O)c2cccn3c(C)nnc23)c1  4.19%
9. CC(=O)c1ccc(NC(=O)Cn2nc3c(SC4CCCCC4)nccn3c2=O)cc1  4.71%
10. C=Cc1ccc(CN(c2ccc(F)cc2)S(=O)(=O)c2ccc3nnc(C)n3c2)cc1  5.5%
11. CCCc1nnc2c(=O)n(CC(=O)Nc3ccc(Cl)c(Cl)c3)c3ccccc3n12  5.7%
12. Cc1ccc(N(Cc2ccc(F)cc2)S(=O)(=O)c2ccc3nnc(C)n3c2)cc1  5.71%
13. CSc1ccc(CNC(=O)Cn2nc3c(N4CC(C)CC(C)C4)nccn3c2=O)cc1 (centres undefined)  6.58%
14. Cc1cc2nn(CC(=O)Nc3ccc4c(c3)OCCO4)c(=O)n2c(Nc2ccccc2C)n1  6.73%
15. CCOc1ccccc1CNC(=O)CCc1nnc2ccc(-c3ccc(C)cc3)nn12  6.87%
16. Cc1cc(C)cc(NC(=O)Cn2nc3c4cc(-c5ccc(C)c(C)c5)nn4ccn3c2=O)c1  6.91%
17. CSc1cccc(NC(=O)Cn2nc3ccc(SC(C)(C)C)nn3c2=O)c1  7.55%
18. O=c1n(Cc2nc(-c3ccc(Br)cc3)no2)nc2ccc(-c3ccccc3)nn12  7.97%
19. COc1ccc(NC(=O)c2ccc3nn(CC(=O)Nc4cccc(OC)c4)c(=O)n3c2)cc1  8.13%
20. CCOc1ccc(C(=O)Cn2nc3n(Cc4ccccc4OC)c(=O)c4sccc4n3c2=O)cc1  8.36%
21. Cc1nnc2c(S(=O)(=O)N(Cc3ccccc3)c3ccc(C(C)C)cc3)cccn12  8.51%
22. CCCCn1c(=O)c2sccc2n2c(CCC(=O)NCCC34CC5CC(CC(C5)C3)C4)nnc12  8.76%
23. CCOc1ccccc1NC(=O)Cn1nc2c(Oc3cccc(OC)c3)nccn2c1=O  8.86%
24. COC(=O)c1ccccc1NC(=O)Cn1nc2c(Oc3ccccc3C)nccn2c1=O  8.93%
25. N#CCn1nc2n(Cc3ccccc3)c(=O)c3ccccc3n2c1=O  8.96%
26. COc1ccc(CNC(=O)Cn2nc3c4cc(-c5ccc(OC)cc5)nn4ccn3c2=O)cc1  9.14%
27. COC(=O)c1ccc(CN(c2cccc(C)c2)S(=O)(=O)c2cccn3c(C)nnc23)o1  9.19%
28. O=C(Cn1nc2c(SC3CCCCC3)nccn2c1=O)Nc1ccc(Cl)cc1F  10.76%
29. COc1ccc(NC(=O)Cn2nc3cc(C)nc(Nc4ccc(F)cc4)n3c2=O)cc1F  11.33%
30. O=C(Cn1nc2c(N3CCOCC3)nccn2c1=O)NCc1ccc(F)cc1  12.27%
31. COc1ccc(NC(=O)C(C)Sc2nnc3c(=O)n(-c4ccc(C)c(C)c4)ccn23)cc1 (centres undefined)  12.32%
32. Cc1cc2nn(CC(=O)NCc3ccccc3)c(=O)n2c(Nc2ccc(C)c(F)c2)n1  12.56%
33. COC(=O)c1cccc(NC(=O)Cn2nc3c(Sc4ccc(C)cc4C)nccn3c2=O)c1  13.86%
34. Cc1ccccc1NC(=O)Cn1nc2c3cc(-c4ccc(Cl)cc4)nn3ccn2c1=O  14.64%
35. COc1ccc(CNC(=O)CCc2nnc3ccc(-c4ccccc4)nn23)cc1OC  15.01%
36. Cc1cccc(Oc2nccn3c(=O)n(CC(=O)NCCCc4ccccc4)nc23)c1C  15.41%
37. COc1ccc(CNC(=O)CSc2nnc3c4cc(-c5ccccc5)nn4ccn23)cc1  15.76%
38. COc1cccc(-n2ccn3c(SCC(=O)NCc4ccco4)nnc3c2=O)c1  16.06%
39. O=C(CCc1nnc2ccc(-c3ccc(Cl)cc3)nn12)NCc1ccc(F)cc1Cl  20.9%
